Reference: PubChem BioAssay (Tox21)
Values joined by “and” are separate entries in the source; they are usually repeats but may differ in a detail not shown here. Equal values may be shown once. Results filed as inconclusive are left out. A call without a number means that no potency is given here. Where a structure was tested more than once in an assay, its records may differ in their call. Active and inactive are the calls of the source. Calls follow the shape of the full dose curve.

These compounds were tested against Beta-2 adrenergic receptor (Homo sapiens) (UniProt P07550) (assay: Adrenergic beta2 receptor (ADRB2) small molecule antagonists, cell-based qHTS assay (AID 1963592; also: nearly all actives have a fitted effect of over 50% in size)). Settings: CHO-ADRB2 cells, isoproterenol-stimulated cAMP HTRF ratio, 0.5 h; series mostly up to 92.4 µM; activity change, negative = inhibition: at the top concentration.
Chain of Beta-2 adrenergic receptor (Homo sapiens) (P07550 whole entry, looked up): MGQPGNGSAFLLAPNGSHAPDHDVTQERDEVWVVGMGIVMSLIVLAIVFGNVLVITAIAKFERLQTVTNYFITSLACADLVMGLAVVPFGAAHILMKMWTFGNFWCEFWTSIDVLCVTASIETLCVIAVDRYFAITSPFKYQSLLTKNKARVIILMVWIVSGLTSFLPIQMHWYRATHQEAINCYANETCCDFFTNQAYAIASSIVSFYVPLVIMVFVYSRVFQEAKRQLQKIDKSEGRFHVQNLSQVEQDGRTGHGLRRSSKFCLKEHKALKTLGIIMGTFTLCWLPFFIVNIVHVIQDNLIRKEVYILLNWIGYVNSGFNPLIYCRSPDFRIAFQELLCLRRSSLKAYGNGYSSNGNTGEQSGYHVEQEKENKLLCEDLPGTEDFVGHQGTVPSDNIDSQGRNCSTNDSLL
Text: U.S. Tox21 Program National Center for Advancing Translational Sciences [NCATS] Division of Preclinical Innovation [DPI] U.S. Environmental Protection Agency [EPA] National Institutes of Environmental Health Sciences [NIEHS] National Toxicology Program [NTP] U.S. Food and Drug Administration [FDA] Tox21 Assay Overview: Beta adrenergic receptors (Beta-ARs) belong to the G-protein coupled receptor (GPCR) superfamily, includes three subtypes - beta1, beta2, and beta3. Beta1-AR is the predominant receptor subtype expressed in the heart, and beta2-AR is expressed in the kidney, lung, blood vessel and in the heart, and beta3 is found in the adipocytes. Beta1 and 2 ARs couple to Gs protein and elevate cyclic adenosine mono phosphate (cAMP), which activates protein kinase A and leads to the downstream signaling responsible for the physiological actions. Beta-AR agonists or antagonists are the most prescribed therapeutic agents for heart failure and asthma, and these were one of the first target receptors for the rational drug design. Tox21 10K compound library was screened using the cAMP-Gs dynamic assay (Cisbio Bioassays, Shelton, CT) to identify agonists/antagonists of the Gs-coupled human adrenergic, beta2 receptor (ADRB2) in the CHO-ADRB2 cell line (Codex BioSolutions, Inc. Gaithersburg, MD), which stably over-expresses ADRB2. The principle of cAMP-Gs dynamic assay is based on HTRF technology, which facilitates the fluorescence resonance energy transfer (FRET) between donor Europium cryptate and acceptor d2-labeled cAMP. The cAMP generated within cells competes with the red acceptor, d2-labled cAMP, for binding to the monoclonal anti-cAMP-cryptate (Europium donor). An increase in intracellular cAMP leads to the disruption of FRET signal, and the signal is inversely proportional to the cAMP concentration. Propranolol HCl (Sigma-Aldrich, St. Louis, MO) was used as a positive control in the screening.
Tox21 Assay Protocol Summary: CHO-ADRB2 cells were dispensed at 1,000/well in 4uL assay medium into white/solid 1536-well plates (Greiner Bio-One North America Inc., Monroe, NC) using a Multidrop Combi dispenser (ThermoFisher Scientific, Waltham, MA). The assay plates were incubated at 37C and 5% CO2 for an overnight (18-20hr). Then positive control and test compounds dissolved in DMSO were transferred to the assay plates at 23nL using a Pintool station (Wako, San Diego, CA). Following the compound and positive control transfer, 1uL agonist-stimulation mix containing 1nM Isoproterenol HCl, 100uM IBMX and 25uM Ro-20-1724 was added to each well of the assay plates using BioRAPTR Flying Reagent Dispenser (FRD, Beckman Coulter, Brea, CA). The assay plates were incubated at room temperature for 0.5hr. Then 2.5ul each d2-labled cAMP and anti-cAMP-cryptate solutions were added separately to each well of the assay plates using an FRD and the assay plates were incubated at room temperature for 1hr. The fluorescence signal was measured at two different wavelengths (665nm and 615nm) using an Envision plate reader (Perkin Elmer, Shelton, CT). Data were expressed as the ratio of 665 nm/615 nm.
Potency is read from the fitted curve at half-maximal effect.

SMILES | Potency | activity change, negative = inhibition
OCCc1ccccc1 | inactive | 
O=C(O)CCCC[C@@H]1SC[C@@H]2NC(=O)N[C@@H]21 | inactive | 
Nc1ncnc2nc[nH]c12 | inactive | 
CC(=O)Nc1cccc(O)c1 | inactive | 
CCCCOCCOCCOC(C)=O | inactive | 
NS(=O)(=O)c1cc(C(=O)O)c(NCc2ccco2)cc1Cl | inactive | 
CCC[C@H](N[C@@H](C)C(=O)N1[C@H](C(=O)O)C[C@@H]2CCCC[C@@H]21)C(=O)OCC | inactive | 
Cc1c(OCC(F)(F)F)ccnc1CS(=O)c1nc2ccccc2[nH]1 (stereo not given) | inactive | 
CCOC(=O)CC(=O)OCC | inactive | 
Cc1ccc(Cl)cc1 | inactive | 
NC(=S)NNC(N)=S | inactive | 
CCCCCCOC(C)=O | inactive | 
CCCN(CCC)S(=O)(=O)c1ccc(C(=O)O)cc1 | inactive | 
CCC(=O)/C=C/C1C(C)=CCCC1(C)C (stereo not given) | inactive | 
CCCCCCCC(=O)OCC(COC(=O)CCCCCCC)OC(=O)CCCCCCC | inactive | 
CC(C)=CCCC(C)CCO (stereo not given) | inactive | 
C=C(C#N)C(=O)OCC |  | 8.16% (inactive)
O=[N+]([O-])c1ccccc1C(F)(F)F | inactive | 
O=CCCCC=O | inactive | 
c1ccc(OCCOc2ccccc2)cc1 | inactive | 

SMILES | Potency | activity change, negative = inhibition
Cc1ccccc1C=O | inactive | 
CCCCCCCCOc1ccc(C(=O)c2ccccc2)c(O)c1 | inactive | 
Cc1ncc(CO)c(CO)c1O | inactive | 
CC(=O)OCC(COC(C)=O)OC(C)=O | inactive | 
CCCC(O)C(CC)CO (stereo not given) | inactive | 
CN(C)CCN(Cc1cccs1)c1ccccn1 | inactive | 
O=C1O[C@H]([C@H](O)CO)C(O)=C1O |  | 1.54% (inactive)
CC(=O)c1ccccn1 | inactive | 
NS(=O)(=O)c1cc2c(cc1Cl)NC=NS2(=O)=O | inactive | 
Oc1c(Cl)cc(Cl)cc1Sc1cc(Cl)cc(Cl)c1O | 55.4 µM (active) and inactive | 
CC(=O)CCC=C(C)C | inactive | 
C/C=C(C)/C=C/C=C(C)C | inactive | 
COCCOCCOC | inactive | 
Oc1c(Cl)cc(Cl)c(Cl)c1Cc1c(O)c(Cl)cc(Cl)c1Cl | inactive and 48.6 µM (active) | 
COC(=O)CC(=O)OC | inactive | 
CCNc1cccc(C)c1 | inactive | 
NNc1ccc(C(=O)O)cc1 |  | -7.91% (inactive)
Cc1ccc(N)c(S(=O)(=O)O)c1 | inactive | 
CN1C(=O)CC[C@H]1c1cccnc1 | inactive | 
CN/C(=C\[N+](=O)[O-])NCCSCc1csc(CN(C)C)n1 | inactive | 
